Data reported in PubChem BioAssay (NCI).
Several values for one entry are separate records, joined by “and”; a condition that tells them apart may be missing. Equal values may be shown once. The panel holds about 79,000 compounds, 15% with a hit somewhere; the sample as a whole holds those more often. Some structures have more than one record in an assay (separate samples or runs), and their calls can disagree. Activity calls are given as the source filed them. Cut-off read from the data, not from the text of the source: active = growth inhibition above about 70%; inactive = the rest.

Experiments:
[1] = NCI Yeast Anticancer Drug Screen. Data for the rad52 strain (AID 147);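 note: 0% = growth of vehicle-treated control cultures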; conditions: S. cerevisiae rad52 mutant growth inhibition, stronger effect = higher value
How it was run: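 Screen used a yeast mutant impaired in DNA repair. After compound exposure, growth was measured. Values reflect inhibition compared with vehicle-treated cells.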

[2] = NCI Yeast Anticancer Drug Screen. Data for the wt1 strain (AID 149);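 note: 0% = growth of vehicle-treated wt1 cultures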; conditions: S. cerevisiae wt1 strain (SPY 50644) growth inhibition, stronger effect = higher value
How it was run: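 Using yeast strain wt1, compound-induced growth inhibition was determined against vehicle-treated cultures.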

[3] = NCI Yeast Anticancer Drug Screen. Data for the rad50EPP+ strain (AID 151);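 note: 0% = growth of vehicle-treated control cultures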; conditions: S. cerevisiae rad50 mutant strain, stronger effect = higher value
How it was run: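 Exposing the rad50EPP+ strain to each compound, growth was compared with vehicle-only cultures to give inhibition.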

[4] = NCI Yeast Anticancer Drug Screen. Data for the mgt1 strain (AID 153); conditions: S. cerevisiae mgt1 mutant growth inhibition, stronger effect = higher value
How it was run: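 Genetically defined yeast (mgt1) treated with compound; inhibition of growth expressed against vehicle-treated controls.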

[5] = NCI Yeast Anticancer Drug Screen. Data for the rad50 strain (AID 155);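 note: 0% = growth of vehicle-only cultures of the same strain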; conditions: S. cerevisiae rad50 strain growth inhibition, stronger effect = higher value
How it was run: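 Relative growth inhibition (compound vs vehicle) was measured in yeast with a defined repair-gene alteration.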

[6] = NCI Yeast Anticancer Drug Screen. Data for the mec2-1 strain (AID 157); conditions: S. cerevisiae mec2-1 strain, stronger effect = higher value
How it was run: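 Readout is yeast growth inhibition, normalised to vehicle-treated controls, in the mec2-1 strain exposed to compound.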

[7] = NCI Yeast Anticancer Drug Screen. Data for the rad14 strain (AID 159);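 note: 0% = growth of vehicle-treated control cultures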; conditions: S. cerevisiae rad14 strain growth inhibition, stronger effect = higher value
How it was run: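 Screen for anticancer potential: a yeast strain altered in DNA damage repair is grown with compound, and reduced growth is quantified against vehicle controls.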

[8] = NCI Yeast Anticancer Drug Screen. Data for the sgs1 mgt1 strain (AID 161);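 note: 0% = growth of cultures given vehicle only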; conditions: S. cerevisiae sgs1 mgt1 strain, stronger effect = higher value
How it was run: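 Percent growth inhibition was derived by comparing compound-exposed mutant yeast with vehicle-exposed cultures. The strain carries alterations in DNA damage repair.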

[9] = NCI Yeast Anticancer Drug Screen. Data for the CLN2oe strain (AID 163);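 note: 0% = growth of vehicle-only control cultures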; conditions: S. cerevisiae CLN2oe strain, stronger effect = higher value
How it was run: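 Values reflect how much compound exposure reduced yeast growth, referenced to vehicle-exposed cells. Assay organism is a strain with a defined genetic change affecting cell-cycle control.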

[10] = NCI Yeast Anticancer Drug Screen. Data for the bub3 strain (AID 167); conditions: S. cerevisiae bub3 mutant strain, stronger effect = higher value
How it was run: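 Screening used yeast with an engineered genetic alteration affecting cell cycle control. Compound-exposed cultures were compared with vehicle cultures, and reduced growth was taken as inhibition.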

[11] = NCI Yeast Anticancer Drug Screen. Data for the wt2 strain (AID 169);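 note: 0% = growth of vehicle-treated yeast cultures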; conditions: S. cerevisiae wt2 strain growth inhibition, stronger effect = higher value
How it was run: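 Values express reduction in yeast growth under compound treatment, referenced to vehicle-treated cells.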

[12] = NCI Yeast Anticancer Drug Screen. Data for the mlh1 strain (AID 171);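 note: 0% = growth of vehicle-treated control cultures of the same strain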; conditions: S. cerevisiae mlh1 strain growth inhibition, stronger effect = higher value
How it was run: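 Steps: expose the defined-mutant yeast strain to compound; expose a parallel culture to vehicle; measure growth; express compound effect as inhibition relative to the vehicle culture.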

[13] = NCI Yeast Anticancer Drug Screen. Data for the sgs1 strain (AID 173);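 note: 0% = growth of vehicle-only control cultures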; conditions: S. cerevisiae sgs1 mutant, stronger effect = higher value
How it was run: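 Treat defined-mutant yeast with compound; measure growth; calculate inhibition relative to vehicle-treated cells.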

[14] = NCI Yeast Anticancer Drug Screen. Data for the mlh1 rad18 strain (AID 175); conditions: S. cerevisiae mlh1 rad18 strain growth inhibition, stronger effect = higher value
How it was run: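 Test agents were incubated with a yeast strain of defined genotype (DNA damage repair defect). Inhibition of growth was derived by comparison with vehicle-exposed cultures.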

[15] = NCI Yeast Anticancer Drug Screen. Data for the rad18 strain (AID 177); conditions: S. cerevisiae rad18 mutant growth inhibition, stronger effect = higher value
How it was run: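 A genetically defined yeast mutant impaired in DNA damage repair was treated with test compounds, then its growth was measured against cultures receiving vehicle alone.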

[16] = at 5.0 µM (retest, dose inferred, filed as 0.5)
[17] = at 50.0 µM (retest, dose inferred, filed as 5.0)

Measured: growth inhibition

O=c1[nH]c2ccc(Cl)cc2o1
inactive: [1]; at 1.2 µM -14% | [1]; at 3.7 µM -10% | [1]; at 11.0 µM -11% | [1]; at 33.0 µM -13% | [1]; at 100.0 µM -1% | [2]; at 1.2 µM -30% | [2]; at 3.7 µM -28% | [2]; at 11.0 µM -33% | [2]; at 33.0 µM -32% | [2]; at 100.0 µM -23% | [3]; at 1.2 µM -43% | [3]; at 3.7 µM -42% | [3]; at 11.0 µM -33% | [3]; at 33.0 µM -52% | [3]; at 100.0 µM -64% | [4]; at 1.2 µM -45% | [4]; at 3.7 µM -37% | [4]; at 11.0 µM -28% | [4]; at 33.0 µM -33% | [4]; at 100.0 µM -23% | [5]; at 1.2 µM -31% | [5]; at 3.7 µM -23% | [5]; [16] 47% and 1% | [5]; at 11.0 µM -17% | [5]; at 33.0 µM -19% | [5]; at 50.0 µM 15.6% and 15.7% | [5]; at 100.0 µM -18% | [6]; at 1.2 µM -62% | [6]; at 3.7 µM -70% | [6]; [16] 48% and -3% | [6]; at 11.0 µM -60% | [6]; at 33.0 µM -47% | [6]; at 50.0 µM 3.9% and 2.1% | [6]; at 100.0 µM -53% | [7]; at 1.2 µM -44% | [7]; at 3.7 µM -38% | [7]; at 11.0 µM -28% | [7]; at 33.0 µM -35% | [7]; at 100.0 µM -32% | [8]; [16] 6% and 1% | [8]; [17] 20% and 51% | [8]; at 50.0 µM 15.4% and -2.75% | [9]; at 1.2 µM -25% | [9]; at 3.7 µM -26% | [9]; at 11.0 µM -30% | [9]; at 33.0 µM -34% | [9]; at 100.0 µM -15% | [10]; at 1.2 µM -15% | [10]; at 3.7 µM -1% | [10]; [16] 57% and 20% | [10]; at 11.0 µM 7% | [11]; at 1.2 µM -27% | [11]; at 3.7 µM -27% | [11]; at 11.0 µM -31% | [11]; at 33.0 µM -27% | [11]; at 100.0 µM -6% | [12]; at 1.2 µM -41% | [12]; at 3.7 µM -33% | [12]; at 11.0 µM -56% | [12]; at 33.0 µM -41% | [12]; at 100.0 µM -27% | [13]; at 1.2 µM -36% | [13]; at 3.7 µM -47% | [13]; at 11.0 µM -48% | [13]; at 33.0 µM -34% | [13]; at 100.0 µM -22% | [14]; [16] 52% and 1% | [14]; at 50.0 µM 24.9% and -2.65% | [15]; at 1.2 µM -39% | [15]; at 3.7 µM -34% | [15]; at 11.0 µM -46% | [15]; at 33.0 µM -38% | [15]; at 100.0 µM -21%
92% (active) and 32% (inactive): [14]; [17]
98% (active) and 64% (inactive): [5]; [17]
active: [10]; at 33.0 µM 71% | [10]; [17] 92% and 96% | [10]; at 50.0 µM 87.3% and 92% | [10]; at 100.0 µM 92%
93% (active) and 68% (inactive): [6]; [17]
